{"source": "the supplement of paper PMC4466140", "binders": {"B1": {"name": "unnamed (peptide)", "chain": "NRPAIRIPSLKKPAL"}}}
{"molecular_target": "AgAbp1", "test": "SPOT peptide array binding signal intensity (averaged, normalized) (arbitrary units (background-subtracted, floor 0; scale differs between SH3 domains)); higher = stronger binding of the SH3 domain to the peptide", "method": "(§1)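 GST-tagged SH3 domains from S. cerevisiae (Sc), A. gossypii (Ag), C. albicans (Ca) and S. pombe (Sp) were incubated at 10 ug/ml overnight at 4 C on cellulose SPOT membranes carrying 292 synthetic 15-mer peptides mined from the S. cerevisiae proteome (cysteines replaced by serines). Binding was detected with anti-GST antibody, HRP secondary and chemiluminescence, quantified with Genespotter, and reported as normalized spot intensities averaged over biological replicates.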"}
{"binder": "B1", "SPOT peptide array binding signal intensity": 20}
{"molecular_target": "AgBbc1", "test": "SPOT peptide array binding signal intensity (averaged, normalized) (arbitrary units (background-subtracted, floor 0; scale differs between SH3 domains)); higher = stronger binding of the SH3 domain to the peptide", "method": "as §1"}
{"binder": "B1", "SPOT peptide array binding signal intensity": 12.5}
{"molecular_target": "AgBem1-D1", "test": "SPOT peptide array binding signal intensity (averaged, normalized) (arbitrary units (background-subtracted, floor 0; scale differs between SH3 domains)); higher = stronger binding of the SH3 domain to the peptide", "method": "as §1"}
{"binder": "B1", "SPOT peptide array binding signal intensity": 54.5}
{"molecular_target": "AgBzz1-D1", "test": "SPOT peptide array binding signal intensity (averaged, normalized) (arbitrary units (background-subtracted, floor 0; scale differs between SH3 domains)); higher = stronger binding of the SH3 domain to the peptide", "method": "as §1"}
{"binder": "B1", "SPOT peptide array binding signal intensity": 16}
{"molecular_target": "AgBzz1-D2", "test": "SPOT peptide array binding signal intensity (averaged, normalized) (arbitrary units (background-subtracted, floor 0; scale differs between SH3 domains)); higher = stronger binding of the SH3 domain to the peptide", "method": "as §1"}
{"binder": "B1", "SPOT peptide array binding signal intensity": 7}
{"molecular_target": "AgCyk3", "test": "SPOT peptide array binding signal intensity (averaged, normalized) (arbitrary units (background-subtracted, floor 0; scale differs between SH3 domains)); higher = stronger binding of the SH3 domain to the peptide", "method": "as §1"}
{"binder": "B1", "SPOT peptide array binding signal intensity": 2}
{"molecular_target": "AgFus1", "test": "SPOT peptide array binding signal intensity (averaged, normalized) (arbitrary units (background-subtracted, floor 0; scale differs between SH3 domains)); higher = stronger binding of the SH3 domain to the peptide", "method": "as §1"}
{"binder": "B1", "SPOT peptide array binding signal intensity": 226}
{"molecular_target": "AgHof1", "test": "SPOT peptide array binding signal intensity (averaged, normalized) (arbitrary units (background-subtracted, floor 0; scale differs between SH3 domains)); higher = stronger binding of the SH3 domain to the peptide", "method": "as §1"}
{"binder": "B1", "SPOT peptide array binding signal intensity": 111}
{"molecular_target": "AgHse1", "test": "SPOT peptide array binding signal intensity (averaged, normalized) (arbitrary units (background-subtracted, floor 0; scale differs between SH3 domains)); higher = stronger binding of the SH3 domain to the peptide", "method": "as §1"}
{"binder": "B1", "SPOT peptide array binding signal intensity": 800}
{"molecular_target": "AgLsb1", "test": "SPOT peptide array binding signal intensity (averaged, normalized) (arbitrary units (background-subtracted, floor 0; scale differs between SH3 domains)); higher = stronger binding of the SH3 domain to the peptide", "method": "as §1"}
{"binder": "B1", "SPOT peptide array binding signal intensity": 361}
{"molecular_target": "AgLsb4", "test": "SPOT peptide array binding signal intensity (averaged, normalized) (arbitrary units (background-subtracted, floor 0; scale differs between SH3 domains)); higher = stronger binding of the SH3 domain to the peptide", "method": "as §1"}
{"binder": "B1", "SPOT peptide array binding signal intensity": 18.5}
{"molecular_target": "AgMyo5", "test": "SPOT peptide array binding signal intensity (averaged, normalized) (arbitrary units (background-subtracted, floor 0; scale differs between SH3 domains)); higher = stronger binding of the SH3 domain to the peptide", "method": "as §1"}
{"binder": "B1", "SPOT peptide array binding signal intensity": 0.5}
{"molecular_target": "AgNbp2", "test": "SPOT peptide array binding signal intensity (averaged, normalized) (arbitrary units (background-subtracted, floor 0; scale differs between SH3 domains)); higher = stronger binding of the SH3 domain to the peptide", "method": "as §1"}
{"binder": "B1", "SPOT peptide array binding signal intensity": 114}
{"molecular_target": "AgRvs167", "test": "SPOT peptide array binding signal intensity (averaged, normalized) (arbitrary units (background-subtracted, floor 0; scale differs between SH3 domains)); higher = stronger binding of the SH3 domain to the peptide", "method": "as §1"}
{"binder": "B1", "SPOT peptide array binding signal intensity": 1.33}
{"molecular_target": "AgSho1", "test": "SPOT peptide array binding signal intensity (averaged, normalized) (arbitrary units (background-subtracted, floor 0; scale differs between SH3 domains)); higher = stronger binding of the SH3 domain to the peptide", "method": "as §1"}
{"binder": "B1", "SPOT peptide array binding signal intensity": 21.5}
{"molecular_target": "AgSla1-D1-D2", "test": "SPOT peptide array binding signal intensity (averaged, normalized) (arbitrary units (background-subtracted, floor 0; scale differs between SH3 domains)); higher = stronger binding of the SH3 domain to the peptide", "method": "as §1"}
{"binder": "B1", "SPOT peptide array binding signal intensity": 24}
{"molecular_target": "AgSla1-D3", "test": "SPOT peptide array binding signal intensity (averaged, normalized) (arbitrary units (background-subtracted, floor 0; scale differs between SH3 domains)); higher = stronger binding of the SH3 domain to the peptide", "method": "as §1"}
{"binder": "B1", "SPOT peptide array binding signal intensity": 5.5}
{"molecular_target": "CaAbp1-D1", "test": "SPOT peptide array binding signal intensity (averaged, normalized) (arbitrary units (background-subtracted, floor 0; scale differs between SH3 domains)); higher = stronger binding of the SH3 domain to the peptide", "method": "as §1"}
{"binder": "B1", "SPOT peptide array binding signal intensity": 191}
{"molecular_target": "CaAbp1-D2", "test": "SPOT peptide array binding signal intensity (averaged, normalized) (arbitrary units (background-subtracted, floor 0; scale differs between SH3 domains)); higher = stronger binding of the SH3 domain to the peptide", "method": "as §1"}
{"binder": "B1", "SPOT peptide array binding signal intensity": 44}
{"molecular_target": "CaBbc1", "test": "SPOT peptide array binding signal intensity (averaged, normalized) (arbitrary units (background-subtracted, floor 0; scale differs between SH3 domains)); higher = stronger binding of the SH3 domain to the peptide", "method": "as §1"}
{"binder": "B1", "SPOT peptide array binding signal intensity": 122}
{"molecular_target": "CaBem1-D1", "test": "SPOT peptide array binding signal intensity (averaged, normalized) (arbitrary units (background-subtracted, floor 0; scale differs between SH3 domains)); higher = stronger binding of the SH3 domain to the peptide", "method": "as §1"}
{"binder": "B1", "SPOT peptide array binding signal intensity": 41}
{"molecular_target": "CaBzz1-D1", "test": "SPOT peptide array binding signal intensity (averaged, normalized) (arbitrary units (background-subtracted, floor 0; scale differs between SH3 domains)); higher = stronger binding of the SH3 domain to the peptide", "method": "as §1"}
{"binder": "B1", "SPOT peptide array binding signal intensity": 25.5}
{"molecular_target": "CaBzz1-D2", "test": "SPOT peptide array binding signal intensity (averaged, normalized) (arbitrary units (background-subtracted, floor 0; scale differs between SH3 domains)); higher = stronger binding of the SH3 domain to the peptide", "method": "as §1"}
{"binder": "B1", "SPOT peptide array binding signal intensity": 21.8}
{"molecular_target": "CaCyk3", "test": "SPOT peptide array binding signal intensity (averaged, normalized) (arbitrary units (background-subtracted, floor 0; scale differs between SH3 domains)); higher = stronger binding of the SH3 domain to the peptide", "method": "as §1"}
{"binder": "B1", "SPOT peptide array binding signal intensity": 7}
{"molecular_target": "CaFus1", "test": "SPOT peptide array binding signal intensity (averaged, normalized) (arbitrary units (background-subtracted, floor 0; scale differs between SH3 domains)); higher = stronger binding of the SH3 domain to the peptide", "method": "as §1"}
{"binder": "B1", "SPOT peptide array binding signal intensity": 765}
{"molecular_target": "CaHof1", "test": "SPOT peptide array binding signal intensity (averaged, normalized) (arbitrary units (background-subtracted, floor 0; scale differs between SH3 domains)); higher = stronger binding of the SH3 domain to the peptide", "method": "as §1"}
{"binder": "B1", "SPOT peptide array binding signal intensity": "≤ 0"}
{"molecular_target": "CaHse1", "test": "SPOT peptide array binding signal intensity (averaged, normalized) (arbitrary units (background-subtracted, floor 0; scale differs between SH3 domains)); higher = stronger binding of the SH3 domain to the peptide", "method": "as §1"}
{"binder": "B1", "SPOT peptide array binding signal intensity": 27}
{"molecular_target": "CaLsb1", "test": "SPOT peptide array binding signal intensity (averaged, normalized) (arbitrary units (background-subtracted, floor 0; scale differs between SH3 domains)); higher = stronger binding of the SH3 domain to the peptide", "method": "as §1"}
{"binder": "B1", "SPOT peptide array binding signal intensity": 2.5}
{"molecular_target": "CaLsb4", "test": "SPOT peptide array binding signal intensity (averaged, normalized) (arbitrary units (background-subtracted, floor 0; scale differs between SH3 domains)); higher = stronger binding of the SH3 domain to the peptide", "method": "as §1"}
{"binder": "B1", "SPOT peptide array binding signal intensity": 10.5}
{"molecular_target": "CaMyo5", "test": "SPOT peptide array binding signal intensity (averaged, normalized) (arbitrary units (background-subtracted, floor 0; scale differs between SH3 domains)); higher = stronger binding of the SH3 domain to the peptide", "method": "as §1"}
{"binder": "B1", "SPOT peptide array binding signal intensity": 2.75}
{"molecular_target": "CaNbp2", "test": "SPOT peptide array binding signal intensity (averaged, normalized) (arbitrary units (background-subtracted, floor 0; scale differs between SH3 domains)); higher = stronger binding of the SH3 domain to the peptide", "method": "as §1"}
{"binder": "B1", "SPOT peptide array binding signal intensity": 270}
{"molecular_target": "CaRvs167", "test": "SPOT peptide array binding signal intensity (averaged, normalized) (arbitrary units (background-subtracted, floor 0; scale differs between SH3 domains)); higher = stronger binding of the SH3 domain to the peptide", "method": "as §1"}
{"binder": "B1", "SPOT peptide array binding signal intensity": 33.3}
{"molecular_target": "CaRvs167-3", "test": "SPOT peptide array binding signal intensity (averaged, normalized) (arbitrary units (background-subtracted, floor 0; scale differs between SH3 domains)); higher = stronger binding of the SH3 domain to the peptide", "method": "as §1"}
{"binder": "B1", "SPOT peptide array binding signal intensity": 23}
{"molecular_target": "CaSho1", "test": "SPOT peptide array binding signal intensity (averaged, normalized) (arbitrary units (background-subtracted, floor 0; scale differs between SH3 domains)); higher = stronger binding of the SH3 domain to the peptide", "method": "as §1"}
{"binder": "B1", "SPOT peptide array binding signal intensity": 218}
{"molecular_target": "CaSla1-D1-D2", "test": "SPOT peptide array binding signal intensity (averaged, normalized) (arbitrary units (background-subtracted, floor 0; scale differs between SH3 domains)); higher = stronger binding of the SH3 domain to the peptide", "method": "as §1"}
{"binder": "B1", "SPOT peptide array binding signal intensity": 4.5}
{"molecular_target": "CaSla1-D3", "test": "SPOT peptide array binding signal intensity (averaged, normalized) (arbitrary units (background-subtracted, floor 0; scale differs between SH3 domains)); higher = stronger binding of the SH3 domain to the peptide", "method": "as §1"}
{"binder": "B1", "SPOT peptide array binding signal intensity": 0.75}
{"molecular_target": "ScAbp1", "test": "SPOT peptide array binding signal intensity (averaged, normalized) (arbitrary units (background-subtracted, floor 0; scale differs between SH3 domains)); higher = stronger binding of the SH3 domain to the peptide", "method": "as §1"}
{"binder": "B1", "SPOT peptide array binding signal intensity": 53.5}
